Compound activity from PubChem.
Rows were chosen to be rich in hits. Some 32% of all compounds tested hit in one or more screens of this group.
CYP2C19 act: human CYP2C19 activators, primary screen, biochemical, luminescence. 96,000 tested, under 10 active. recombinant CYP2C19, luciferin-H EGE luminescence; stronger effect = higher value; 0 = fully inhibited enzyme, 1 = untreated enzyme. AID 1025, 2008. activation factor at 5 µM. Cytochrome P450 2C19 (Homo sapiens), P33261;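 active = activation factor of at least 2 at 5 µM in the primary screen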;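 also: 0 = wells with 2.5 mM tranylcypromine and 1 = vehicle-only wells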
Target sequence (P33261 whole entry, looked up): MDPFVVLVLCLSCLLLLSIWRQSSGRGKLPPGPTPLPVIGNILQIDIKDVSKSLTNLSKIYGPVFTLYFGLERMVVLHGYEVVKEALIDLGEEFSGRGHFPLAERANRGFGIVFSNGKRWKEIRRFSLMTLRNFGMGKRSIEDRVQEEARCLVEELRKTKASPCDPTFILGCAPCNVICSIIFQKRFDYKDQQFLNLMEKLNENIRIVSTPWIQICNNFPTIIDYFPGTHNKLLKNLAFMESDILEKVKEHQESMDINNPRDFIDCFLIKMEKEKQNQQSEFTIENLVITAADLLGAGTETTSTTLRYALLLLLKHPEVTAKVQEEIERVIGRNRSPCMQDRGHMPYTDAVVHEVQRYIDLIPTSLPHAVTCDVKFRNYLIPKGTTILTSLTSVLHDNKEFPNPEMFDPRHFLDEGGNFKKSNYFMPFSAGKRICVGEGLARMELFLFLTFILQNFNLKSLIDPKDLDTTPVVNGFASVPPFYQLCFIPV
CYP2C9 activ: human CYP2C9 activators, primary screen, biochemical, luminescence; Cytochrome P450 2C9 (Homo sapiens), P11712; recombinant CYP2C9, luciferin-H conversion; stronger effect = higher value; factor 1 = untreated enzyme, 0 = blocked; activation factor at 5 µM; hit rate 1.4% among 96,000;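 active = activation factor of 2 or more for CYP2C9 at a 5 µM dose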;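 also: 0 = sulfaphenazole-blocked wells and 1 = vehicle-only wells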
CYP2C19 inhib: blockers of cytochrome P450 2C19 activity – biochemical, luminescence, ADME assay, primary screen; hit rate 21% among 96,000; inhibition, % at 5 µM; P33261; AID 778, 2007; CYP2C19 Supersomes, luciferin-H EGE luminescence, 30 min;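 active = CYP2C19 inhibition above a set limit at 5 µM in the primary screen, cut at about 50% in these data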;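 also: plate controls were negative control wells for no effect and 2.5 mM tranylcypromine positive control for full effect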
CYP2C9 inh: blockers of cytochrome P450 2C9 activity – biochemical, luminescence, ADME assay, primary screen | P11712 | CYP2C9 Supersomes, luciferin-H conversion | inhibition, % at 5 µM | hit rate 20% among 96,000 | AID 777, 2007;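 active = blocking of liver enzyme CYP2C9 beyond about 50% at 5 µM, limit read from the data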
PostGolgi ctrl: growth inhibition of yeast control strain, primary screen, counter-screen for post-Golgi transport modulator project; efflux-deficient yeast background strain, growth absorbance A615, 16 h; inhibition, % at 10 µM; hit rate 5% among 98,000; AID 738, 2007
PostGolgi yeast: phenotypic screen on post-Golgi transport, primary screen; post-Golgi transport phenotypic cell assay; inhibition, % at 10 µM; hit rate 0.9% among 98,000; AID 739, 2007;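 also: yeast cells grown in 1536-well plates; yeast grown about 18 h at 30C before absorbance read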
Numbers without * were called inactive; . = no result given. Rule as the data show it, unless noted: active = inhibition above about 30%; inactive = the rest.

SMILES | CYP2C19 act | CYP2C9 activ | CYP2C19 inhib | CYP2C9 inh | PostGolgi ctrl | PostGolgi yeast
COc1ccc(C)cc1S(=O)(=O)N(CC(=O)O)c1ccc(C)cc1 | 0.9 | 0.6 | 15 | 36 | 0 | 11
C/C(=C\c1ccco1)C1C(C#N)=C(N)Oc2n[nH]c(-c3ccccc3)c21 (centres undefined) | 0.9 | 0.5 | 14 | 48 | 9 | 1
O=C(C1c2ccccc2Oc2ccccc21)N1CCN(c2ccc(Cl)cc2)CC1 | 0.1 | 0.2 | 94* | 85* | 37* | -10
CCOC(=O)c1cccc(NC(=O)CSc2nnc(COc3ccccc3C)o2)c1 | 0.8 | 1 | 23 | 0 | 4 | -2
COC(=O)c1cc2ccsc2n1CC(=O)Nc1ccc(N(C)C)cc1 | 0.5 | 0.8 | 53* | 22 | 22 | -10
O=C(CSc1nc(Cc2ccccc2)nc2ccccc12)c1ccc2c(c1)OCCO2 | 0.9 | 0.1 | 8 | 89* | 17 | 20
O=S(=O)(c1cccs1)N1CN(Cc2ccc(F)cc2)c2nc3ccccc3nc21 | 0.8 | 0.3 | 22 | 70* | 12 | -3
Cc1ccc2nc(-c3cccc(NC(=O)c4ccco4)c3)[nH]c2c1 | 0.1 | 0.1 | 91* | 91* | 28 | -6
O=C(NCC1CCCO1)c1ccc(CS(=O)(=O)Cc2ccc(F)cc2)o1 (centres undefined) | 0.9 | 0.7 | 5 | 31 | -1 | -6
C=CCNc1nc(Nc2ccc(OC)cc2)nc(OCC)n1 | 0.9 | 1 | 10 | 3 | -5 | -7
CCOc1ccc(/C(O)=C2/C(=O)C(=O)N(c3nc(C)c(C)s3)C2c2ccco2)cc1 (centres undefined) | 0.5 | 0.2 | 46 | 81* | 30 | 1
CCCNC(=O)c1ccc(N(Cc2ccccc2)S(C)(=O)=O)cc1 | 0.6 | 0.7 | 35 | 26 | 4 | -5
CCC(C)[C@H](N)c1nnc(SCC(=O)Nc2cccc(Cl)c2)o1 (some centres undefined) | 0 | 0.5 | 97* | 50* | 8 | -11
Cc1occc1-c1nnc(SCC(=O)NCc2ccco2)n1CC(C)C | 0.9 | 1.2 | 6 | -18 | -1 | -1
CCOC(=O)Cn1ncc2c(=O)oc3ccccc3c21 | 0.9 | 0.9 | 9 | 7 | -2 | 5
CN(CCc1ccccn1)Cc1ccc(Cl)cc1 | 0.5 | 1.2 | 53* | -24 | -1 | 0
O=C(NCCCNCc1ccccc1)c1ccccn1 | 0.9 | 1 | 5 | 1 | 36* | 5
COc1cccc(C2CC(c3ccc(C)cc3)Nc3nc(N)nn32)c1 (centres undefined) | 0.9 | 1 | 9 | -3 | 7 | 5
CCCc1nc2c(C)ccc(C)c2c(N)c1CC | 0.9 | 0.7 | 9 | 34 | -3 | 0
O=C(O)CN(Cc1ccccc1)S(=O)(=O)c1ccc(F)cc1 | 1.2 | 0.5 | -15 | 47 | 2 | 1
CCC1(C)CC(C(CC(=O)O)c2ccc(C)cc2)CCO1 (centres undefined) | 0.7 | 0.5 | 29 | 49 | 10 | -2
C=CCn1c(SCC(=O)NC2CCS(=O)(=O)C2)nc2scc(C3CC3)c2c1=O (centres undefined) | 0.6 | 0.3 | 36 | 72* | -3 | 15
CCCC1CCc2c(sc(NC(=O)c3cccs3)c2C(N)=O)C1 (centres undefined) | 1.1 | 0.9 | -14 | 14 | 10 | -6
COc1ccc(CN2CCN(C(=O)c3ccco3)CC2)cc1 | 0.9 | 1.2 | 13 | -17 | 8 | 0
CN1CCN(CC(=O)N2c3ccccc3C(C)(c3ccccc3)CC2(C)C)CC1 (centres undefined) | 1 | 1.1 | -4 | -5 | 36* | -4
SMILES | CYP2C19 act | CYP2C9 activ | CYP2C19 inhib | CYP2C9 inh | PostGolgi ctrl | PostGolgi yeast
O=C(CN1CCN(c2nc(-c3ccccc3)cs2)CC1)Nc1ccc2c(c1)OCO2 | 0.9 | 1 | 9 | -2 | 16 | -8
COc1ccccc1C1C2=C(N=C3SCC(=O)N31)c1ccccc1CC2 (centres undefined) | 1.1 | 1.1 | -11 | -11 | 18 | 2
Cc1cc2nn(-c3cccc4ccccc34)nc2cc1NC(=O)c1cccs1 | 0.7 | 0.7 | 30 | 29 | 21 | 12
CCOC(=O)C1=C(C)N=C2SC(CC)C(=O)N2C1c1cccc(F)c1 (centres undefined) | 0.1 | 0.2 | 91* | 75* | 24 | 4
CC1(c2ccccc2)NC(=O)N(CCN2C(=O)c3ccccc3C2=O)C1=O (centres undefined) | 0 | 0.3 | 96* | 67* | 5 | 1
O=c1nc2ccccc2c2n1CC(CN1CCN(c3cccc(Cl)c3)CC1)N2 (centres undefined) | 1.2 | 1.3 | -15 | -30 | 14 | 15
COc1ccc(N(CC(=O)N2CCc3ccccc3C2)S(C)(=O)=O)cc1OC | 0.8 | 1.1 | 16 | -6 | 15 | 3
COc1cc(-c2nnc3sc(-c4cccs4)nn23)cc(OC)c1OC | 0.3 | 0.2 | 70* | 80* | 23 | -3
CCN(CC)C(=O)CSc1nc(O)cc(=O)n1CC | 1 | 1 | -3 | 0 | -2 | -17
COc1ccc(CC(=O)Nc2cccc(-c3csc(C)n3)c2)cc1 | 0.3 | 0.4 | 69* | 60* | 14 | 4
CCCCCSc1nnc2c(n1)OC(C)N(C(C)=O)c1ccccc1-2 (centres undefined) | 0.7 | 0.7 | 26 | 33 | 12 | -5
COC(=O)c1[nH]c2ccccc2c1NC(=O)CN1CCC(C(N)=O)(N2CCCCC2)CC1 | 0.8 | 0.5 | 18 | 49 | 4 | 9
O=C(Cc1ccc(Cl)cc1)NCC(=O)N1CCCC1 | 0.7 | 1.1 | 34 | -6 | -4 | 6
COc1cccc2cc(-c3nc(-c4cccs4)cs3)c(=O)oc12 | 0.6 | 0.2 | 43 | 83* | 9 | -5
COC(=O)c1ccccc1NC(=S)NC(=O)COc1ccccc1Cl | 0.8 | 1.1 | 24 | -9 | 31* | -1
CCN(N=Nc1cccc([N+](=O)[O-])c1)c1cccc([N+](=O)[O-])c1 | 0.7 | 0.4 | 31 | 58* | 15 | 4
Cc1ccccc1-n1c(Cn2c(=O)sc3ccccc32)nnc1SCC(=O)NCC1CCCO1 (centres undefined) | 0.9 | 0.5 | 15 | 50* | -6 | 5
O=C(CCCn1c(=O)[nH]c2cc(Cl)ccc2c1=O)NCCCN1CCCC1 | 0.9 | 0.3 | 8 | 69* | -7 | 3
CCn1c(=O)cc(O)c2c(=O)n(C)c(=O)n(C)c21 | 1 | 0.6 | 2 | 43 | -1 | 0
CCCN1CCCc2cc(CN(CCCN3CCOCC3)C(=O)Nc3ccc(OCC)cc3)ccc21 | 0.9 | 0.9 | 9 | 8 | 7 | 4
Cc1ccc(S(=O)(=O)NC(=O)Nn2c(C)nnc2C)cc1 | 1 | 0.9 | -4 | 10 | 6 | 1
COC(=O)c1ccsc1NC(=O)CN1CCN(c2ccc(F)cc2)CC1 | 0.1 | 0.1 | 91* | 91* | 26 | 4
CC(=O)N1CCc2cc(C(=O)CN3CCN(c4cccc(Cl)c4)CC3)ccc21 | 0.7 | 0.2 | 32 | 84* | 4 | -18
CC(C)Oc1ccc(C(=O)NCc2cccs2)cc1 | 0.3 | 0.7 | 70* | 32 | 14 | 2
